# Source: PubChem BioAssay (NCI)
# Several values for one entry are separate records, joined by “and”; a condition that tells them apart may be missing. Equal entries are not always repeated. The panel holds about 83,000 compounds, 20% with a hit somewhere; the sample as a whole holds those more often.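 Single-concentration screen, 48 h exposure, 96-well plates. Endpoint: percent growth. Below 10 = active.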 A number with no mark means an inactive call. Activity calls are given as the source filed them.
# How the values were obtained:
# Test in all cases: NCI-60 one-dose screen, 48 h (100 = growth as untreated, 0 = no growth, -100 = all killed)
# HCT-15 colon = conditions: 10 µM unless noted
# HT29 colon = conditions: 10 µM unless noted
# SNB-75 CNS = conditions: 10 µM unless noted
# SNB-19 CNS = conditions: 10 µM unless noted
# U251 CNS = conditions: 10 µM unless noted
# PC-3 prostate = conditions: 10 µM unless noted
# SK-MEL-5 melanoma = conditions: 10 µM unless noted
# UACC-62 melanoma = conditions: 10 µM unless noted
# LOX IMVI melanoma = conditions: 10 µM unless noted
# SK-MEL-28 melanoma = conditions: 10 µM unless noted
# SK-MEL-2 melanoma = conditions: 10 µM unless noted
# EKVX NSCLC = conditions: 10 µM
# SN12C renal = conditions: 10 µM unless noted
# UO-31 renal = conditions: 10 µM unless noted
# TK-10 renal = conditions: 10 µM unless noted
# ACHN renal = conditions: 10 µM unless noted
# CAKI-1 renal = conditions: 10 µM unless noted
# A498 renal = conditions: 10 µM unless noted
# CCRF-CEM leukemia = conditions: 10 µM
# MOLT-4 leukemia = conditions: 10 µM unless noted
Structure (SMILES),growth (HCT-15 colon),growth (HT29 colon),growth (SNB-75 CNS),growth (SNB-19 CNS),growth (U251 CNS),growth (PC-3 prostate),growth (SK-MEL-5 melanoma),growth (UACC-62 melanoma),growth (LOX IMVI melanoma),growth (SK-MEL-28 melanoma),growth (SK-MEL-2 melanoma),growth (EKVX NSCLC),growth (SN12C renal),growth (UO-31 renal),growth (TK-10 renal),growth (ACHN renal),growth (CAKI-1 renal),growth (A498 renal),growth (CCRF-CEM leukemia),growth (MOLT-4 leukemia)
Cc1ccc(=O)[nH]n1,110% and 105%,108% and 99.5%,108% and 103%,93.9%,99.7% and 92.4%,96.3% and 92%,101% and 105%,106% and 104%,94.7% and 107%,111% and 115%,116% and 99.5%,114% and 115%,107% and 99.3%,90.9% and 95.1%,110% and 101%,114% and 108%,103% and 97.7%,110% and 94.1%,107% and 99.6%,105% and 101%
CCc1cc(C)cc(O)c1,111%,99.4%,98%,103%,96%,97.1%,105%,108%,105%,111%,–,101%,105%,77.3%,98.6%,117%,108%,102%,98.4%,98.1%
O=C(O)/C=C\C(=O)Nc1cccc2ccccc12,102% and 96.9%,98.1% and 110%,70% and 83%,104% and 100%,94.2% and 102%,103% and 93.6%,95.3% and 108%,99.8% and 79.8%,102% and 104%,101% and 116%,88.2% and 130%,65.1% and 112%,97.6% and 92.3%,59.7% and 72%,107% and 121%,90.5% and 99.2%,89.4% and 98.7%,96.3% and 115%,50.7% and 101%,77.2% and 84.1%
O=C1CSC2=NCCN12,107% and 97.2%,96.4% and 91.5%,87.5% and 83.3%,101% and 112%,88.7% and 91.1%,102% and 121%,88.9% and 86.1%,87.1%,94% and 90.1%,78.5% and 85.8%,89%,99% and 64.7%,106% and 93.2%,84.6% and 90.1%,101% and 106%,98.1% and 103%,95.6%,92.8% and 99.7%,102% and 88.1%,106% and 67.1%
CCCCCCCCCCNC(=O)CI,14%,-54.9% (active),-30.7% (active),89.2%,14.3%,-39.8% (active),3.04% (active),59.4%,-73.2% (active),58.4%,-50.1% (active),–,33.9%,-90.1% (active),15.5%,-93.7% (active),-93.5% (active),111%,-47.1% (active),-28.9% (active)
NC(=O)NCCCC(N)C(=O)O (stereo not drawn),109%,101%,104%,92.1%,96.2%,95.5%,113%,102%,67.6%,99%,95.4%,–,104%,82.8%,99.3%,98.7%,84.6%,113%,–,88.7%
O=C(Cc1ccccc1)c1ccc(O)c(Cl)c1,13.9%,30.2%,72.7%,74.8%,73%,53.2%,27.5%,26.8%,15.2%,49.4%,64.9%,66.1%,31.1%,36.5%,47.4%,37.6%,42.1%,105%,-27.2% (active),22.6%
O=C1c2c(O)ccc(O)c2C(=O)c2c(NCCNCCO)ccc(NCCNCCO)c21,-14.2% (active) and 3.08% (active),-59.8% (active) and -43.2% (active),-90.4% (active),-40.6% (active) and -58.3% (active),-67% (active) and -99.7% (active),-28% (active) and -55.3% (active),-100% (active),-91.9% (active) and -86.7% (active),-66.4% (active) and -76.2% (active),–,-87.6% (active) and -70.5% (active),-17.7% (active) and -29.5% (active),-45.7% (active) and -49.7% (active),-63.5% (active) and -53.9% (active),-35% (active) and -7% (active),-52.9% (active) and -45.2% (active),-17.2% (active) and -31% (active),-80.1% (active),-24.9% (active) and -30.9% (active),2.98% (active) and -18.1% (active)
CCCCOC(=O)/C=C\C(=O)NC(N)=O,90.8%,97%,95.9%,91.4%,96.4%,83%,99.8%,79.1%,79.1%,97.6%,111%,95%,87.2%,31%,119%,61.3%,-58% (active),106%,75.2%,65.4%
Cc1ccc(S(=O)(=O)c2ccccc2)cc1,30.5%,6.22% (active),-19.3% (active),43.4%,17.2%,30.7%,23.7%,63.4%,21%,59.6%,38.6%,76.7%,50.4%,–,51.6%,56%,25.4%,28%,11.5%,32.5%
O=CN1CCCCC1,106%,108%,94.3%,107%,110%,106%,100%,–,96.6%,110%,125%,94.9%,104%,97.2%,125%,109%,96.9%,84.1%,115%,121%
C#CCOC(=O)Nc1ccccc1,99.6%,112%,91.2%,111%,98.2%,96.7%,103%,104%,99.2%,103%,109%,99.1%,101%,97.7%,103%,114%,98%,75.2%,112%,104%
